The full list was thinned out, with hits kept by preference.
nsP2pro primary: CHIKV nsP2 protease inhibition, primary qHTS; FRET peptide cleavage, nsP2pro, fluorescence 1 h; Q8JUX6; 31,000 compounds, 1.1% hits; AID 1964107; Potency, µM (highest dose often 24.9 µM), for the others: at the top dose activity change, negative = inhibition, usual class: inhibitors; also: nearly all actives have a fitted effect of over 60% in size
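FRET cleavage of 2.5 uM peptide 2 by 150 nM CHIKV protease domain at pH 8.0 (Tris, Tween 20). Compounds at 7 concentrations (up to 25 uM) preincubated 15 min. Fluorescence read after 1 h at room temperature.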
CHIKV nsP2 cell: inhibits CHIKV nsP2 protease in cells; shares compounds with nsP2pro primary; cell-based CHIKV nsP2 protease reporter assay; Potency, µM (doses to about 51.1 µM), inactives show at the highest dose activity change, negative = inhibition, most hits filed as inhibitors; 450 compounds, 10% hits; also: nearly all actives have a fitted effect of over 70% in size
Target sequence (Q8JUX6 220-798 limits assumed): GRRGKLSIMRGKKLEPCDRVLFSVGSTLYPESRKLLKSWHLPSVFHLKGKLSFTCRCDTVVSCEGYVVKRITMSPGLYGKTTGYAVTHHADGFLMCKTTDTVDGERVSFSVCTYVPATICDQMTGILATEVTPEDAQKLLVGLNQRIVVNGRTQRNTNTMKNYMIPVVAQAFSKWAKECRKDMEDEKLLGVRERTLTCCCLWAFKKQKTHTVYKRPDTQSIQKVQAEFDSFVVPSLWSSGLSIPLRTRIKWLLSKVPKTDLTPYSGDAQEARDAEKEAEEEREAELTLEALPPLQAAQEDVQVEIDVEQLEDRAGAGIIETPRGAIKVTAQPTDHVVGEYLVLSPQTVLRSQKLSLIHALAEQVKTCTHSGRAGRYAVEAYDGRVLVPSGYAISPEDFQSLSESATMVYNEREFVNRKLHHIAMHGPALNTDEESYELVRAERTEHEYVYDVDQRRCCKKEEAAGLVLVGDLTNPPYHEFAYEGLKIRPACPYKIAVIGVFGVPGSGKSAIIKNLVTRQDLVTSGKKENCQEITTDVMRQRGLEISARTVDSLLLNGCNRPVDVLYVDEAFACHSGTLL
CHIKV NSP2 FL: selectivity test for CHIKV nsP2 protease inhibitors: full-length NSP2; shares compounds with nsP2pro primary; Full-length CHIKV NSP2 protease enzymatic counterscreen; Potency, µM (series often up to 50.7 µM), inactives show at the highest dose activity change, negative = inhibition, actives largely listed as inhibitors; 410 compounds, 39% hits; also: nearly all actives have a fitted effect of over 65% in size
Furin counter: selectivity counter-screen for CHIKV nsP2 protease inhibitors: human furin | Recombinant human furin enzymatic counterscreen, fluorogenic substrate | Potency, µM (highest dose often 50.6 µM), inactives show top-dose activity change, negative = inhibition, most hits filed as inhibitors | shares compounds with nsP2pro primary | AID 1964102 | 410 compounds, 6% hits
NS23 peptide cs: blocks CHIKV nsP2 protease cleavage of endogenous NS2/3 peptide | shares compounds with nsP2pro primary | Potency, µM (series often up to 51 µM), for the others: top-dose activity change, negative = inhibition, actives largely listed as inhibitors | Purified CHIKV nsP2 protease, endogenous NS2/3 peptide cleavage | 410 compounds, 34% hits | AID 1964103; also: nearly all actives have a fitted effect of over 55% in size
Papain counter: selectivity counter-screen for CHIKV nsP2 protease inhibitors: papain; shares compounds with nsP2pro primary; purified papain protease activity, enzymatic inhibition; Potency, µM (highest dose often 51 µM), for inactives: at the highest dose activity change, negative = inhibition, hits mostly inhibitors; 410 compounds, 5% hits; AID 1964104
nsP2pro conf qHTS: confirmation of CHIKV nsP2 protease inhibitors; shares compounds with nsP2pro primary; CHIKV nsP2 protease enzymatic activity, qHTS; Potency, µM (doses to about 25.5 µM), for inactives: at the highest dose activity change, negative = inhibition, usual class: inhibitors; 410 compounds, 43% hits; AID 1964105; also: nearly all actives have a fitted effect of over 75% in size
HCV NS3 4A cs: selectivity counter-screen for CHIKV nsP2 protease inhibitors: HCV NS3/4A; 410 compounds, 20% hits; HCV NS3/4A protease biochemical counterscreen; Potency, µM (doses to about 50.9 µM), usual class: inhibitors; shares compounds with nsP2pro primary; AID 1964106; also: nearly all actives have a fitted effect of over 55% in size
The depositor's hits bear a star; i = inactive; u = inconclusive; x = no result shown; [ ] = remark or other dose. Calls follow the shape of the full dose curve. % is scaled to controls: 0 for no effect and ±100 for the full control effect; potency is read from the fitted curve at half-maximal effect.

SMILES	nsP2pro primary	others
CN(Cc1ccc(-c2ccccc2)cc1)c1nc(-c2ccccc2C(F)(F)F)nc2ccccc12	-4%
Cc1nn(CCC#N)c(C)c1[C@@H]1C=C[C@@H](NCc2ccc(C(C)C)cc2)C1	u	CHIKV nsP2 cell=137%;CHIKV NSP2 FL=6µM*;Furin counter=-12%;NS23 peptide cs=17µM*;Papain counter=-8%;nsP2pro conf qHTS=12µM*;HCV NS3 4A cs=4.2µM*
CCOc1cccc(CN2C[C@@H](Oc3ccccc3)C[C@@H]2C(=O)NC)c1	-21%
COc1cc2c(cc1OC)-c1cc3ccc(OC)c(OC)c3c[n+]1CC2	x	CHIKV nsP2 cell=3%;CHIKV NSP2 FL=u;Furin counter=-23%;NS23 peptide cs=u;Papain counter=u;nsP2pro conf qHTS=u;HCV NS3 4A cs=i
COc1ccc(-c2ccc3cc(C(=O)O)ccc3c2)cc1C12CC3CC(CC(C3)C1)C2	-21%
CCC(C)/C=C(C)/C=C/C1=CC2=C(Cl)C(=O)C(C)(OC(C)=O)C(=O)C2=CN1C(CCC(=O)O)C(=O)O (stereo unspecified)	-1%[10 µM]
C[C@@H]1O[C@@H](O[C@H]2[C@@H]3C=CO[C@@H](O[C@@H]4O[C@H](CO)[C@@H](O)[C@H](O)[C@H]4O)[C@@H]3[C@@]3(CO)O[C@@H]23)[C@H](O)[C@H](OC(=O)/C=C/c2ccc(O)c(O)c2)[C@H]1O	u	CHIKV nsP2 cell=6%[17.6 µM];CHIKV NSP2 FL=-6%[17.3 µM];Furin counter=-7%[17.3 µM];NS23 peptide cs=-17%[17.2 µM];Papain counter=-11%[17.2 µM];nsP2pro conf qHTS=-14%[8.62 µM];HCV NS3 4A cs=i
O=C(NCc1ccnc2[nH]ccc12)c1ccccc1Cl	4.5µM*	CHIKV nsP2 cell=24µM*;CHIKV NSP2 FL=4.7µM*;Furin counter=-15%;NS23 peptide cs=19µM*;Papain counter=-10%;nsP2pro conf qHTS=12µM*;HCV NS3 4A cs=3µM*
CC(=O)N[C@@H]1CN(C(=O)CCc2c[nH]c3ccccc23)C[C@H]1CO	i
COc1cc(/C=C/C(=O)OC2CC(OC(C)=O)C(OC(C)=O)C3C2CCC2C(=O)OC(c4ccoc4)CC23C)ccc1O[C@@H]1O[C@H](CO)[C@@H](O)[C@H](O)[C@H]1O (stereo partly specified)	-23%[10 µM]
COc1ccc(C(=O)Nc2ccc(-c3nc4ccccc4[nH]3)cc2)cc1Br	-14%
O=C(c1cccc(C(F)(F)F)c1)N1CC(CO)C2(CCNCC2)C1 (stereo unspecified)	-4%
CN1CCN2c3c(cccc31)[C@@H]1CN(CCCC(=O)c3ccc(F)cc3)CC[C@@H]12	-15%
C[C@@H]1C[C@@H](O)[C@]2(O)O[C@@H]3C[C@@]4(C=O)C(CC[C@@H]5C4CC[C@]4(C)[C@@](O)(C6=CC(=O)OC6)CC[C@]54O)C[C@H]3OC2O1 (stereo partly specified)	18%[10 µM]
O=C(CCc1cc2n(n1)CCCNC2)NC1CCCN(c2ncccn2)C1 (stereo unspecified)	-1%
Nc1ccc(C(=O)Nc2ccc(-c3nc4ccccc4[nH]3)cc2)cc1Cl	-8%
O=C(Nc1ccc(Cl)nc1)c1ccc2ccnn2c1	-1%[39.2 µM]
O=c1cc(-c2ccccn2)oc2c(-c3cccc(CO)c3)nccc12	-6%[39.2 µM]
CC(C)C[C@H](NC(=O)CNC(=O)c1cc(Cl)ccc1Cl)B1OC(=O)CC(CC(=O)O)(C(=O)O)O1 (stereo partly specified)	-25%
Cc1cccc(C(=O)N2CCC(c3nc(-c4cccn4C)no3)C2)c1 (stereo unspecified)	i
CCOC(=O)c1ccc(N2CCN(c3cccc(Cl)c3)CC2)c(NC(=O)Nc2ccc(Cl)cc2)c1	7%
CCN(CC)C(=O)[C@]1(c2ccccc2)C[C@H]1CN	-8%
CCOC(=O)CC(SP(=S)(OC)OC)C(=O)OCC (stereo unspecified)	8.8µM*	CHIKV nsP2 cell=-23%;CHIKV NSP2 FL=23µM*;Furin counter=-16%;NS23 peptide cs=18µM*;Papain counter=u;nsP2pro conf qHTS=5.7µM*;HCV NS3 4A cs=i
CCC(CC)C(=O)NCCc1nc2ccccc2n1CCOc1ccc(C)cc1	-22%

Source: PubChem BioAssay
